Consider 21 molecules from PubChem BioAssay (EPA / NIEHS).

Read-out in assay [1]: Vascular endothelial growth factor receptor 2 (Homo sapiens) (UniProt P35968)
Put plainly: BSK_4H_VEGFRII: BioMAP Diversity Plus: 4H Assay for Vascular endothelial growth factor receptor 2 (VEGFR2) Biomarker Activity (AID 2283031). As to conditions: primary human endothelial cells (HUVEC); actives raise or lower the signal. In a few lines: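 HUVEC (human primary), 4H system; 24 h post-dose; VEGFRII by ELISA; bidirectional curve fit vs DMSO baseline; gain or loss of signal scored.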

Read-out in assay [2]: Human Leukocyte Antigen - DR isotype (HLADR), HLA-DRA (gene 3122)
Put plainly: BSK_BE3C_HLADR: BioMAP Diversity Plus: BE3C Assay for Human Leukocyte Antigen - DR isotype (HLADR) Biomarker Activity (AID 2283032). The note with it: primary human bronchial epithelial cells; actives raise or lower the signal. A digest of the protocol:
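Chemicals are dosed onto BE3C bronchial epithelial cultures of human origin and left 24 h. HLA-DR is then measured by ELISA, and the endpoint is fitted in both directions using DMSO as the activity baseline.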

Read-out in assay [3]: Vascular cell adhesion molecule 1 (VCAM1), VCAM1 (gene 7412)
The experiment in a line: BSK_4H_VCAM1: BioMAP Diversity Plus: 4H Assay for Vascular cell adhesion molecule 1 (VCAM1) Biomarker Activity (AID 2283033).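 Also: cell-surface VCAM-1 protein measured by ELISA.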 The note with it: primary human endothelial cells (HUVEC); actives raise or lower the signal. In a few lines:
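Chemicals are added to primary human umbilical vein endothelial cells. After 24 h, VCAM-1 levels are measured by ELISA. Values come from bidirectional fitting referenced to DMSO.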

Read-out in assay [4]: Interferon-gamma inducible Protein 10 (IP10), CXCL10 (gene 3627)
Put plainly: BSK_BE3C_IP10: BioMAP Diversity Plus: BE3C Assay for Interferon-gamma inducible Protein 10 (IP10) Biomarker Activity (AID 2283034). The note with it: primary human bronchial epithelial cells; actives raise or lower the signal. A digest of the protocol:
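IP-10 quantified by ELISA serves as the endpoint. Cells: primary human bronchial epithelium, read 24 h after compound addition. Activity is derived by bidirectional fitting with DMSO as negative control.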

Read-out in assay [5]: Transforming growth factor beta 1 (TGFb1), TGFB1 (gene 7040)
Put plainly: BSK_BE3C_TGFb1: BioMAP Diversity Plus: BE3C Assay for Transforming growth factor beta 1 (TGFb1) Biomarker Activity (AID 2283036;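 as to outcome: TGF-b1 protein level measured by ELISA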). As to conditions: primary human bronchial epithelial cells; actives raise or lower the signal. In a few lines:
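Bronchial epithelial primary cells are treated with test chemical, then TGF-b1 is quantified by ELISA after 24 hours. Values derive from bidirectional fitting against DMSO, with cytotoxicity checked by SRB staining in parallel cultures.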

Read-out in assay [6]: Plasminogen activator inhibitor-1 (PAI1), SERPINE1 (gene 5054)
Put plainly: BSK_BE3C_PAI1: BioMAP Diversity Plus: BE3C Assay for Plasminogen activator inhibitor-1 (PAI1) Biomarker Activity (AID 2283037). The note with it: primary human bronchial epithelial cells; actives raise or lower the signal. A digest of the protocol: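 Values derive from bidirectional fitting against DMSO baseline of PAI-1 levels, measured by ELISA in human bronchial epithelial cells 24 h after compound addition.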

Read-out in assay [7]: urokinase plasminogen activator (uPA), PLAU (gene 5328)
The experiment in a line: BSK_BE3C_uPA: BioMAP Diversity Plus: BE3C Assay for urokinase plasminogen activator (uPA) Biomarker Activity (AID 2283038).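 As to outcome: uPA protein level quantified by ELISA in cell cultures; uPA read one day after compound addition.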 The note with it: primary human bronchial epithelial cells; actives raise or lower the signal. In a few lines:
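ELISA read-out of uPA in human lung primary bronchial epithelial cultures, 24 h post-dosing. Gain or loss of signal fitted bidirectionally relative to DMSO baseline; cytotoxicity checked in parallel cultures via SRB total protein stain.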

Read-out in assay [8]: Urokinase-type plasminogen activator receptor (uPAR), PLAUR (gene 5329)
Put plainly: BSK_BE3C_uPAR: BioMAP Diversity Plus: BE3C Assay for Urokinase-type plasminogen activator receptor (uPAR) Biomarker Activity (AID 2283039).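 As to outcome: uPAR protein level measured by ELISA on the cells; cells exposed to compound for one day before measurement.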 As to conditions: primary human bronchial epithelial cells; actives raise or lower the signal. A digest of the protocol:
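Steps: dose human primary bronchial epithelial cells, incubate 24 h, measure uPAR by ELISA, then fit gain- or loss-of-signal response bidirectionally relative to DMSO.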

Read-out in assay [9]: Urokinase-type plasminogen activator receptor (uPAR), PLAUR (gene 5329)
The experiment in a line: BSK_4H_uPAR: BioMAP Diversity Plus: 4H Assay for Urokinase-type plasminogen activator receptor (uPAR) Biomarker Activity (AID 2283030). The note with it: primary human endothelial cells (HUVEC); actives raise or lower the signal. In a few lines: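 HUVEC, 24 h post-dose; uPAR by ELISA; bidirectional fit vs DMSO baseline.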

Read-out in assay [10]: Monokine induced gamma interferon (MIG), CXCL9 (gene 4283)
Put plainly: BSK_BE3C_MIG: BioMAP Diversity Plus: BE3C Assay for Monokine induced gamma interferon (MIG) Biomarker Activity (AID 2283035).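 Also: MIG protein measured by ELISA in BE3C cultures after 24 h of dosing.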 As to conditions: primary human bronchial epithelial cells; actives raise or lower the signal. In a few lines: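 ELISA quantified MIG after 24 h exposure of primary bronchial epithelial cultures, analysed in both directions relative to DMSO. Cytotoxicity tracked in parallel cultures by sulforhodamine B staining.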

“And” between values parts separate entries of the source, which are not always exact repeats. Equal entries are not always repeated. A structure can be active in one record and inactive in another. The source made the active and inactive calls. The calls were made as follows: active = hit-call score of the fitted dose curve at least 0.9, where 1 is the maximum; inactive = score below 0.9.

With `C#CCN1C(=O)COc2cc(F)c(N3C(=O)C4=C(CCCC4)C3=O)cc21`, the outcome in [1], in [3], in assay [4], in assay [5], in assay [6] and in assay [7] was inactive. Further, the outcome in [8] was inactive. Also, the AC50 in assay [2] is 3.97 µM (active).
As for `O=S(=O)(O)C(F)(F)C(F)(F)C(F)(F)C(F)(F)C(F)(F)C(F)(F)C(F)(F)C(F)(F)F`, the outcome in [1], in [6], in assay [7] and in assay [8] was inactive. Besides, the AC50 is 23.1 µM (active) [middle of 8 runs] in assay [2]; 17.3 µM (active) [middle of 7 runs] in [4]; 32 µM (active) [middle of 4 runs] in [7]; 33.2 µM (active) and 32.7 µM (active) and 6.81 µM (active) in assay [8].
Take `C[C@H]1[C@H](c2ccc(Cl)cc2)SC(=O)N1C(=O)NC1CCCCC1`: the outcome in assay [1], in assay [4], in assay [5], in [7] and in assay [8] was inactive. Besides, the AC50 in assay [2] was 12.6 µM (active); in [6] it was 10.6 µM (active).
In the case of `CC(C)(C)C(O)C(Oc1ccc(Cl)cc1)n1cncn1` (stereo unspecified), the outcome in assay [1], in assay [2], in [4], in [6], in assay [7] and in assay [8] was inactive. Further, the AC50 in assay [2] was 24.2 µM (active).
As for `O=C1c2ccccc2C(=O)N1SC(Cl)(Cl)Cl`, the outcome in assay [9] was inactive. Also, the AC50 in assay [2] was 30.6 µM (active); in [4] it was 35 µM (active); in assay [6] it was 20 µM (active); in [7], 28.7 µM (active); in assay [8] it was 34.7 µM (active).
With `CCC(C)(C)C(=O)OC1=C(c2ccc(Cl)cc2Cl)C(=O)OC12CCCCC2`, the AC50 in assay [9] is 32 µM (active); in assay [2], 23.5 µM (active); in assay [4] it was 31.3 µM (active); in assay [6], 20 µM (active); in [7], 31.1 µM (active); in assay [8], 36.4 µM (active).
As for `CCOC1Oc2ccc(OS(C)(=O)=O)cc2C1(C)C` (stereo unspecified), the result in assay [9], in assay [4], in assay [6] and in assay [8] was inactive. Besides, the AC50 in assay [2] is 24 µM (active); in [7], 26.5 µM (active).
With `CC(C)OC(=O)Nc1cccc(Cl)c1`, the outcome in [9], in assay [2], in [4], in assay [6], in assay [7] and in assay [8] was inactive.
Consider `O=C(NC(=O)c1c(F)cccc1F)Nc1ccc(OC(F)(F)C(F)OC(F)(F)F)c(Cl)c1` (stereo unspecified), for which the outcome in [1], in [3], in [4], in [10], in [6] and in assay [7] was inactive. Besides, the outcome in assay [8] was inactive. Also, the AC50 in assay [2] is 7.82 µM (active).
With `N#CN`, the result in assay [1], in assay [2], in assay [4], in [6], in assay [7] and in assay [8] was inactive. Besides, the concentration at half-maximal activity (AC50) in assay [5] is 0.638 µM (active).
In the case of `COC(=O)c1ccccc1CS(=O)(=O)NC(=O)Nc1nc(OC)cc(OC)n1`, the result in assay [9], in assay [2], in assay [4], in assay [6], in assay [7] and in assay [8] was inactive.
For the molecule `COP(=S)(OC)Oc1ccc([N+](=O)[O-])cc1`, the outcome in assay [9], in assay [2], in [4], in [6], in assay [7] and in assay [8] was inactive. The AC50 in assay [5] was 9.07 µM (active).
On to `CCOc1nc(NC)nc(NC(=O)NS(=O)(=O)c2ccccc2C(=O)OC)n1`, for which the result in assay [9], in [1], in assay [2], in assay [4], in assay [6] and in assay [7] was inactive. Moreover, the result in assay [8] was inactive.
As for `CCCN(CCOc1c(Cl)cc(Cl)cc1Cl)C(=O)n1ccnc1`, the result in assay [1], in [10] and in assay [8] was inactive. Moreover, the AC50 is 29.3 µM (active) in assay [2], 29.9 µM (active) in assay [4], 30.9 µM (active) in assay [6] and 32 µM (active) in assay [7].
As to `COC(=O)c1ccccc1S(=O)(=O)NC(=O)Nc1nc(C)nc(OC)n1`, the outcome in assay [1], in assay [2], in assay [4], in [10], in assay [5] and in [6] was inactive. Further, the result in assay [7] was inactive. Also, the AC50 in [8] was 0.173 µM (active).
With `ClC1C(Cl)C(Cl)C(Cl)C(Cl)C1Cl` (stereo unspecified), the result in assay [9], in assay [2], in assay [4], in [6], in assay [7] and in assay [8] was inactive.
Turning to `CCN(CC)C(=O)SCc1ccc(Cl)cc1`, the outcome in assay [1], in assay [2], in assay [4], in assay [6], in assay [7] and in assay [8] was inactive.
Regarding `CNC(=O)CSP(=S)(OC)OC`, the outcome in assay [1], in [2], in assay [4], in assay [10], in assay [5] and in [6] was inactive. Also, the result in assay [7] and in assay [8] was inactive.
`COP(=O)(OC)OC=C(Cl)Cl`: the result in [9], in assay [2], in [4], in assay [5] and in assay [7] was inactive. For the same molecule, the figures for the AC50 in [6] and in assay [8] were 20 µM (active) and 6.12 µM (active), respectively.
With `O=C(Nc1ccccc1)Nc1cnns1`, the result in assay [9], in assay [2], in assay [3], in assay [4], in assay [10] and in assay [5] was inactive. Besides, the outcome in [6], in assay [7] and in assay [8] was inactive.
Regarding `[2H]C1([2H])[n+]2ccccc2-c2cccc[n+]2C1([2H])[2H]`, the AC50 in assay [9] was 1.49 µM (active); in assay [8], 2.68 µM (active). The outcome in [2], in assay [4], in assay [6] and in assay [7] was inactive.

Usually AC50 stands for the concentration at which the activity in the assay is half-maximal.
